According to PubChem BioAssay AID1159580 (chemical genetic matrix, 2015):
“And” between values parts separate entries of the source, which are not always exact repeats. Identical values can stand only once. Screen size: about 5,500 compounds; about 2,000 (36%) were called active. About 18% were inconclusive and are not listed. Cut-off read from the data, not from the text of the source: active = normalized growth mostly below about 0.91 (no sharp cut-off); inconclusive = no clear call, values can overlap the other calls; inactive = mostly above about 0.92. Some of the results follow.

Assay: chemical genetic growth profiling, strain panel (AID 1159580);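 note: tested at 20 µM; growth read once vehicle control cultures reached saturation at 30 °C; 1 = growth at the plate median or of vehicle wells; lower values mean less growth of the strain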
Conditions: S. cerevisiae deletion strains, growth OD

Measured: normalized growth

O=C1CCC(N2C(=O)c3ccccc3C2=O)C(=O)N1 (stereo unspecified)
inactive: locus YAL013W, strain DEP1, stronger effect = lower value 1.02 and 0.99 | locus YAL021C, strain ccr4, stronger effect = lower value 0.999 | locus YAL026C, strain drs2, stronger effect = lower value 1.01 | locus YAL030W, strain snc1, stronger effect = lower value 1.01 | locus YAL040C, strain CLN3, stronger effect = lower value 1.01 | locus YBL061C, strain skt5, stronger effect = lower value 1.02 | locus YBR009C, strain hhf1, stronger effect = lower value 1.03 | locus YBR021W, strain FUR4, stronger effect = lower value 0.995 | locus YBR023C, strain chs3, stronger effect = lower value 1.03 | locus YBR171W, strain sec66, stronger effect = lower value 1.02 | locus YBR229C, strain ROT2, stronger effect = lower value 1.01 | locus YBR231C, strain swc5, stronger effect = lower value 1.01 | locus YBR279W, strain paf1, stronger effect = lower value 1.03 | locus YCL011C, strain gbp2, stronger effect = lower value 1.03 | locus YCL016C, strain dcc1, stronger effect = lower value 1.03 | locus YCL029C, strain bik1, stronger effect = lower value 0.989 | locus YCL061C, strain MRC1 (second series), stronger effect = lower value 1 | locus YCL061C, strain MRC1, stronger effect = lower value 1.01 | locus YCL069W, strain vba3, stronger effect = lower value 1.02 | locus YCR088W, strain abp1, stronger effect = lower value 1.01 | locus YDL005C, strain med2, stronger effect = lower value 1.01 | locus YDL035C, strain GPR1, stronger effect = lower value 1.02 | locus YDL040C, strain nat1, stronger effect = lower value 1.02 | locus YDL074C, strain BRE1, stronger effect = lower value 1.01 | locus YDL101C, strain DUN1, stronger effect = lower value 1.02 | locus YDL134C, strain PPH21, stronger effect = lower value 1.01 | locus YDL185W, strain tfp1, stronger effect = lower value 0.99 | locus YDL192W, strain arf1, stronger effect = lower value 0.992 | locus YDR001C, strain nth1, stronger effect = lower value 1.02 | locus YDR069C, strain doa4, stronger effect = lower value 1.02 | locus YDR101C, strain arx1, stronger effect = lower value 0.971 | locus YDR137W, strain rgp1, stronger effect = lower value 1.01 | locus YDR150W, strain NUM1, stronger effect = lower value 1.01 | locus YDR159W, strain sac3, stronger effect = lower value 0.974 | locus YDR162C, strain NBP2, stronger effect = lower value 1.04 | locus YDR195W, strain ref2 0.977 | locus YDR297W, strain sur2, stronger effect = lower value 1.01 | locus YDR318W, strain mcm21, stronger effect = lower value 0.977 | locus YDR334W, strain swr1, stronger effect = lower value 1.02 | locus YDR335W, strain msn5, stronger effect = lower value 1.02 | locus YDR363W, strain ESC2, stronger effect = lower value 1 | locus YDR388W, stronger effect = lower value 0.991 | locus YDR392W, strain spt3, stronger effect = lower value 0.958 | locus YDR502C, strain sam2, stronger effect = lower value 0.981 | locus YEL003W, strain gim4, stronger effect = lower value 1.02 | locus YEL037C, strain rad23, stronger effect = lower value 1.02 | locus YEL061C, strain CIN8 (second series), stronger effect = lower value 1.02 | locus YEL061C, strain CIN8, stronger effect = lower value 1.01 | locus YER002W, strain NOP16, stronger effect = lower value 1.01 | locus YER015W, strain faa2, stronger effect = lower value 1.02 | locus YER016W, strain bim1, stronger effect = lower value 1 | locus YER110C, stronger effect = lower value 0.99 | locus YER111C, strain swi4, stronger effect = lower value 1.02 | locus YER155C, strain BEM2 (second series), stronger effect = lower value 0.998 | locus YER155C, strain BEM2, stronger effect = lower value 1 | locus YER167W, strain BCK2, stronger effect = lower value 1.01 | locus YFR010W, strain ubp6, stronger effect = lower value 1.02 | locus YGL078C, strain dbp3, stronger effect = lower value 0.997 | locus YGL086W, strain mad1, stronger effect = lower value 0.985 | locus YGL167C, strain pmr1, stronger effect = lower value 1.02 | locus YGL173C, strain kem1, stronger effect = lower value 1.01 | locus YGL227W, strain vid30, stronger effect = lower value 1.02 | locus YGL240W, strain doc1, stronger effect = lower value 0.986 | locus YGL248W, strain PDE1, stronger effect = lower value 1.01 | locus YGL253W, strain hxk2, stronger effect = lower value 1.01 | locus YGR078C, strain PAC10, stronger effect = lower value 1.02 | locus YGR135W, strain pre9, stronger effect = lower value 0.988 | locus YGR229C, strain SMI1, stronger effect = lower value 1.04 | locus YGR252W, strain gcn5, stronger effect = lower value 0.969 | locus YHR013C, strain ard1, stronger effect = lower value 1.04 | locus YHR027C, strain rpn1, stronger effect = lower value 1.01 | locus YHR030C, strain SLT2, stronger effect = lower value 1 and 0.974 | locus YHR079C, strain IRE1 (second series), stronger effect = lower value 0.981 | locus YHR079C, strain IRE1, stronger effect = lower value 0.971 | locus YHR094C, strain hxt1, stronger effect = lower value 0.994 | locus YHR129C, strain ARP1, stronger effect = lower value 1 | locus YHR142W, strain chs7, stronger effect = lower value 1.04 | locus YHR200W, strain rpn10, stronger effect = lower value 0.986 | locus YIL066C, strain RNR3, stronger effect = lower value 1.01 | locus YIL073C, strain SPO22, stronger effect = lower value 1.01 | locus YIL125W, strain kgd1, stronger effect = lower value 0.997 | locus YIR030C, strain dcg1, stronger effect = lower value 0.994 | locus YJL092W, strain hpr5, stronger effect = lower value 1.02 | locus YJL095W, strain BCK1 (second series), stronger effect = lower value 1.02 | locus YJL095W, strain BCK1, stronger effect = lower value 1.01 and 0.98 | locus YJL115W, strain asf1, stronger effect = lower value 1.01 | locus YJL129C, strain trk1, stronger effect = lower value 1.03 | locus YJL134W, strain LCB3, stronger effect = lower value 1.01 | locus YJL154C, strain vps35, stronger effect = lower value 1.01 | locus YJL164C, strain tpk1, stronger effect = lower value 1.03 | locus YJL166W, strain qcr8, stronger effect = lower value 1.03 | locus YJL168C, strain set2, stronger effect = lower value 0.991 | locus YJL187C, strain SWE1 (second series), stronger effect = lower value 1.01 | locus YJL187C, strain SWE1, stronger effect = lower value 1.01 | locus YJR043C, strain POL32, stronger effect = lower value 0.979 | locus YJR066W, strain TOR1, stronger effect = lower value 0.951
